# The whole screen tested about 310,000 compounds, of which about 14,000 (4.5%) showed an effect of 50% or more. Effects have a minus sign here. Only a selection was taken, and strong results are over-represented in it overall.
# Biological target: human ether-à-go-go-related gene (hERG) potassium channel (human, UniProt Q12809)
# Experiment: primary screen, population patch clamp on CHO cells stably expressing hERG; higher = less effect of the substance
# 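Note: peak tail current of the secondary pulse compared with the same well before compound.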
# human ether-à-go-go-related gene (hERG) potassium channel, sequence (Q12809 whole entry, looked up): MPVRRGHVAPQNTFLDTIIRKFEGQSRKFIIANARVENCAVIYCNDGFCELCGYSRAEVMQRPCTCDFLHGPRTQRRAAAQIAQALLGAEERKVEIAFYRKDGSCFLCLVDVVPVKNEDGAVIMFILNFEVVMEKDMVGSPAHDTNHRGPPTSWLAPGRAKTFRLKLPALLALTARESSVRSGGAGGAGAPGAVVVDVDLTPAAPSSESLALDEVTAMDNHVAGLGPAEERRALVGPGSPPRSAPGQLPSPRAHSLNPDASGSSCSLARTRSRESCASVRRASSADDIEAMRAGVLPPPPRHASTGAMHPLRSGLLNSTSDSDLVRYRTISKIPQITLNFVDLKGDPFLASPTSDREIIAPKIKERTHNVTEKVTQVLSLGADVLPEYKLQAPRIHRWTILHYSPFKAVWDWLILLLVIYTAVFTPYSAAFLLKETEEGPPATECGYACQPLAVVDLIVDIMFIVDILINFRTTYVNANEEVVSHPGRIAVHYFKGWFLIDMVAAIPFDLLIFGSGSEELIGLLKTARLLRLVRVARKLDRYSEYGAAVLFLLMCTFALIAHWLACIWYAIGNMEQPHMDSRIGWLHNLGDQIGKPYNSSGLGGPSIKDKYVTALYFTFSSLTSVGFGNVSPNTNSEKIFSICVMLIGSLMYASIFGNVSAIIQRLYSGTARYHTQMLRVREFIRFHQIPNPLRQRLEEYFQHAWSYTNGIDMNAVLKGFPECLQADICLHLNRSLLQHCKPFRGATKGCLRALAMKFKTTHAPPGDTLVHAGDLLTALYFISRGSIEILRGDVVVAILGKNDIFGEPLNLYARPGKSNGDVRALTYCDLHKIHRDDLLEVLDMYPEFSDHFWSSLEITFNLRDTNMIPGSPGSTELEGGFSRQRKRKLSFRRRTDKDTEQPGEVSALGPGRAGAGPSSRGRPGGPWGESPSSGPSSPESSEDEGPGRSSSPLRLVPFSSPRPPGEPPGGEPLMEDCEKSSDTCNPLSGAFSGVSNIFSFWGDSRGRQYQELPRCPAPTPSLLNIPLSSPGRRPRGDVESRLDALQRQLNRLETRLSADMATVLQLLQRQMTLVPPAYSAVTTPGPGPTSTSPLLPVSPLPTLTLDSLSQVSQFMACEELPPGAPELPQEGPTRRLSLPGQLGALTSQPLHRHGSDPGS
row,Compound,"hERG current change (%, negative = inhibition) at 10uM [%]"
1,CCOC(=O)C1CCN(S(=O)(=O)c2ccc(OC)c(C(=O)N3CCCCC3)c2)CC1,12.5
2,CC(C)C(=O)Nc1cccc(NC(=S)NC(=O)c2ccccc2Cl)c1,-9.02
3,CCN(CCCNC(=O)C1CCC(=O)N1Cc1ccc(F)cc1)c1cccc(C)c1 (stereo not shown),-18.3
4,C=CCNC(=O)CN1C(=O)NC(C)(c2ccc(OC)cc2)C1=O (stereo not shown),-14.2
5,COc1ccc(S(=O)(=O)NCC2CCCN(Cc3ccc(C)o3)C2)cc1 (stereo not shown),-25.5
6,COc1ccc(OC)c(CNc2ncc(-c3cccc([N+](=O)[O-])c3)n2C)c1.O=C(O)C(=O)O,-54.8
7,CN(CCCC(=O)Nc1ccccc1)S(=O)(=O)c1ccc(Cl)cc1,-47.9
8,CCOc1ccc(N2CC(C(=O)NC3CCCC3)CC2=O)cc1 (stereo not shown),2.11
9,Cc1c(NC(=O)C(C)n2cc([N+](=O)[O-])cn2)c(=O)n(-c2ccccc2)n1C (stereo not shown),19.4
10,CCOc1ccc(NC(=O)CNC(=O)c2ccc([N+](=O)[O-])cc2)cc1,-7.46
11,c1ccc(-n2cc(CNCCc3cscn3)c(-c3ccc4c(c3)OCO4)n2)cc1,-65.4
12,O=C(NCCSCc1ccc(Cl)cc1)c1cccs1,-63.7
13,C=CCN(CC=C)Cc1c(O)ccc2c(=O)c(-c3ccccc3)coc12,-16.9
14,COc1ccc(C2C(=O)N(C3CCCCC3)CC(=O)N2C2CCCC2)cc1 (stereo not shown),-12.1
15,CC(O/N=C/c1ccc(OC(F)F)cc1)C(=O)Nc1cccc(S(=O)(=O)N2CCOCC2)c1 (stereo not shown),-60.5
16,COc1cc(NC(=O)Cc2ccc(F)cc2)cc(OC)c1OC,16.2
17,C=CCN(CC=C)C(=O)C(=O)c1cc(C)n(-c2ccc([N+](=O)[O-])cc2)c1C,-63.4
18,CN1CCN(C(=O)CSc2nc(-c3ccco3)cc(C(F)(F)F)n2)CC1,15.3
19,Cc1cccc2cc(CN(CCN3CCOCC3)C(=O)Nc3ccccc3F)c(=O)[nH]c12,-20.6
20,COc1cccc(CN2CCNC(=O)C2CC(=O)N(C)CCC2CCOCC2)c1 (stereo not shown),8.75
21,Cc1cc(C(=O)Nc2cccc(C)c2C)n(-c2ccccc2)n1,-11.7
22,COc1ccc(-n2nc(C(=O)NCC(=O)NCCN(C)C)c3ccccc3c2=O)cc1,10.7

row,Compound,"hERG current change (%, negative = inhibition) at 10uM [%]"
1,CCCCNS(=O)(=O)c1ccc2c(c1)oc(=O)n2CC(=O)OCC,5.06
2,Cc1nc2c3ccccc3n(CCN3CCCCC3)c2s1.Cl,-28.9
3,CC(=O)Nc1ccc(OCC(O)CNC2CCCC2)cc1.Cl (stereo not shown),6.24
4,CN(C)C1=NC[C@H](Cc2ccccc2)N1CC1CCCCCC1,-27.8
5,CCN(CC)C(=O)CSc1nnc(-c2ccccc2)c(-c2ccccc2)n1,-20.4
6,Cc1cccc(OCC(=O)NNC(=O)c2cc3ccccc3oc2=O)c1,-9.32
7,O=C(NCc1ccc(F)cc1)N1CCN(C(=O)c2ccccc2)CC1,-13.5
8,CNC(=O)C(=O)NCCN1CCN(C(=O)c2ccc([N+](=O)[O-])cc2)CC1,-39.6
9,c1cn(CCCNc2ncnc3sc4c(c23)CCC4)cn1,-37.5
10,CCOC(=O)NC1(C(F)(F)F)NC(=O)N(C2CCCCC2)C1=O (stereo not shown),-3.7
11,c1ccc(C[C@H]2CN=C(Nc3ccccc3)N2CC2CCC2)cc1,-63
12,CCCc1[nH]n(-c2nc3ccccc3s2)c(=O)c1C=NCCCOC,-57.2
13,Cn1c(O)c(C=NC2CCN(Cc3ccccc3)CC2)c(=O)[nH]c1=O,-26.5
14,CCCCN1C(=O)C(O)=C(C(C)=O)C1c1ccccc1 (stereo not shown),11
15,O=C(CN(C(=O)c1csnn1)c1cccc2c1CCCC2)NCc1ccccc1,-5.19
16,CCn1ncc(C2=NOC(C(=O)Nc3c(C)nn(Cc4ccc(F)cc4)c3C)C2)c1C (stereo not shown),10.3
17,CC(C)(C)NC(=O)NC(=O)CN1C(=O)NC(C)(c2ccccc2)C1=O (stereo not shown),15.8
18,N#Cc1c(-c2ccc(Cl)cc2)ccnc1N1CCOCC1,3.33
19,O=C(COc1ccc2ccccc2c1)N1CCN(C(=O)c2cccs2)CC1,-50
20,COc1ccc(S(=O)(=O)CCC(=O)N2CCN(c3ccc(C(C)=O)cc3)CC2)cc1,-45.9
21,CCOc1ccc(CN2CCN(CCCc3ccccc3)CC2CCO)cc1 (stereo not shown),-76

# Source: publication PMC4336329 (PLoS ONE, 2015)
